Sampled rows, rich in hits. Any-hit rate of the full collection: about 7.4%.
Rab9 prom act – activates the Rab9 promoter; 320,000 compounds, 2.8% hits; Huh7 Rab9 promoter-luciferase reporter, luminescence, 24 h; Potency, µM (titrated, usually from 9.22 µM), for inactives: at the top dose activation, negative = inhibition, usual class: activators; AID 485297; also: % of control where 0% means no effect; nearly all actives have a fitted effect of over 60% in size
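Cells were plated at 1500 per well in reduced-serum medium with 10% FBS and left 2 h. Compound in DMSO was then added for 24 h at 37 °C. Reporter signal was read by luminescence after 10 min with luciferase detection reagent.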
NPC1 prom act – activates the NPC1 promoter; Huh7 NPC1 promoter luciferase reporter, 24 h; Potency, µM (highest dose often 9.22 µM), for the others: at the top dose activation, usual class: activators; 320,000 compounds, 2.4% hits; AID 485313; also: % of control where 0% means no effect; nearly all actives have a fitted effect of over 60% in size
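Stable NPC1-promoter luciferase Huh7 line; cpd (DMSO) 24 h, 37 °C, 5% CO2; Amplite luciferase reagent 10 min RT; luminescence readout. qHTS format.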
FLuc counter – inhibits or activates purified firefly luciferase, miR-21 counter-screen; purified FLuc, Km substrates, luminescence inhibition; AID 588342; 360,000 compounds, 6.9% hits; Potency, µM (top dose mostly 57.5 µM), without a hit: at the highest dose activity change, negative = inhibition, hits mostly inhibitors;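 also: plate controls were vehicle for no effect and reference inhibitor for full effect; nearly all actives have a fitted effect of over 55% in size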
Target sequence (P08659 whole entry, looked up): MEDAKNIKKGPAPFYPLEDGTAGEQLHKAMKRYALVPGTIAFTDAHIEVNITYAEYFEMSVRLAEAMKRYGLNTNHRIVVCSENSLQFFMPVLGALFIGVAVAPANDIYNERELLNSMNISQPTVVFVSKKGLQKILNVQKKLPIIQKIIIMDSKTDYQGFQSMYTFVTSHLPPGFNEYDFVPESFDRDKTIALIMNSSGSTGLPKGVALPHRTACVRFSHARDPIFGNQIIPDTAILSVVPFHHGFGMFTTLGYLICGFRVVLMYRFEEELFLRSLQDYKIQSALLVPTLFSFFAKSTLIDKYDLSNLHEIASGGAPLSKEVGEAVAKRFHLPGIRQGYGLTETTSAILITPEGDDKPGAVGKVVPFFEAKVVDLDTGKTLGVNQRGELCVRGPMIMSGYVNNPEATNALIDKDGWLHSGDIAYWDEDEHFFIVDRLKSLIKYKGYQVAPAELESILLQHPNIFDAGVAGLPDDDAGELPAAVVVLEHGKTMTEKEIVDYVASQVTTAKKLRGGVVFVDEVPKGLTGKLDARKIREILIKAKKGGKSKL
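Biochemical qHTS of compounds, final roughly 60 µM downward over six points, against 10 nM purified firefly luciferase using Km concentrations of substrates (10 uM D-luciferin, 10 uM ATP) in Tris acetate pH 7.5 buffer; luminescence output.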
ELG1 genotoxic – induces genotoxicity in HEK293T cells with luciferase-tagged ELG1 | HEK293T ELG1-luciferase reporter, luminescence, 16 h | AID 504466 | Potency, µM (highest dose often 46 µM), without a hit: top-dose activity change, positive = activation, hits mostly activators | 330,000 compounds, 1.3% hits; also: % of control where 0% means no effect; nearly all actives have a fitted effect of over 60% in size
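HEK293T cells expressing luciferase-tagged ELG1 were exposed to compound or DMSO vehicle for 16 hr at 37 °C and 5% CO2. Luciferase activity was then measured with ONE-Glo after 30 min at room temperature.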
SMN2 splice enh – enhancers of SMN2 splice variant expression. HEK293 SMN2-luciferase splicing reporter, luminescence, 30-36 h. 210,000 compounds, 2.8% hits. Potency, µM (doses to about 46.1 µM), inactives show at the top dose activity change, positive = activation, actives largely listed as activators; also: % of control where 0% means no effect; nearly all actives have a fitted effect of over 55% in size
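HEK293 cells carry an SMN2 minigene-luciferase reporter in which exon 7 inclusion puts luciferase in frame. Cells were seeded at 2000 cells/well, attached for 10-12 hours, then exposed to compounds for 30-36 hours at 37C before ONE-Glo luminescence.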
* hit, by the source's call; ? = inconclusive; . = no result given; [ ] = remark or other dose. Calls follow the shape of the dose curve; as a rule, active = well fitted curve in the direction sought with a large enough effect; inconclusive = small, poorly fitted or top-dose-only effect, or another doubt; inactive = no such curve, though single readings can be large; an effect the other way counts as inactive or inconclusive. Potency is read from the fitted curve at half-maximal effect.

SMILES	Rab9 prom act	NPC1 prom act	FLuc counter	ELG1 genotoxic	SMN2 splice enh
COc1ccc(/C=C(/C#N)C(=O)NC2CCCCC2)cc1Br	0%	-3%	-13%	1%	-24%
CNc1cnn(-c2ccc(C)cc2)c(=O)c1Cl	3.2µM*	1.6µM*	13µM*	?	11µM*
Cc1c2ccccc2c(CSC(=N)N)c2ccccc12	.	.	.	.	-39%[9.22 µM]
CC(=O)Nc1ccc(NC(=S)NC(=O)C2CC2)cc1	26%	14%	-15%	?	.
CCCn1c(C)cc(C(=O)CSc2nc3ccccc3c(=O)n2Cc2ccco2)c1C	3.5µM*	3.2µM*	5.4µM*	?	?
CN(C)S(=O)(=O)Oc1cccc(C(=O)Nc2ccc([N+](=O)[O-])cc2)c1	?	15%	13µM*	-14%	-25%
Cc1cc(C)nc(Nc2n[nH]c(COc3ccccc3)n2)n1	?	?	3%	0%	-14%
CC(=O)NCCOc1ccc2oc3ccccc3c2c1	.	.	17µM*	.	5%
Cc1ccc(-c2nnc(SCc3ccccc3C#N)o2)cc1	.	.	0.34µM*	.	2.2µM*
O=C(Nc1cccc(NC(=O)c2cccs2)c1)c1ccc2c(c1)OCO2	7%	10%	15µM*	-2%	28%
CCOC(=O)Cc1csc(N/N=C\c2ccccc2OC)n1	20%	26%	11µM*	8%	.
Cc1ccc(COn2c(-c3ccc(Cl)cc3)nc3ccc([N+](=O)[O-])cc32)cc1	?	?	17µM*	17%	?
O=C1CCCN1CCCNc1ncnc2c1cnn2-c1ccc(Cl)cc1	?	?	17µM*	18µM*	-35%
CN1CCc2c(sc3c2C(=O)NC(c2ccc(OC(=O)c4ccc(Cl)cc4)cc2)N3)C1 (stereo unspecified)	.	.	-15%	.	-8%
CN1CCN(CN2C(=O)C3C4C=CC(C3C2=O)C2C3C(=O)N(CN5CCN(C)CC5)C(=O)C3C42)CC1 (stereo unspecified)	.	.	.	.	-7%[9.22 µM]
CCOC(=O)N1CCC(NC(=O)c2ccc3c(c2)N(Cc2ccccc2C)C(=O)c2ccccc2S3=O)CC1 (stereo unspecified)	.	.	1%	.	20%
Clc1ccc(Cc2nc(-c3ccncc3)no2)cc1	5%	-3%	-13%	7%	.
CCc1ccccc1Nc1sc(C(=O)c2ccccc2)c(N)c1S(=O)(=O)c1ccccc1	.	.	-3%	.	-2%
CCN1/C(=C\C(=S)Nc2ccccc2)Sc2ccccc21	2.8µM*	?	13µM*	?	?
COC(=O)[C@H](Cc1ccccc1)NC(=O)c1ccc2ccccc2n1	2%	0%	6.7µM*	3%	.
C/C(=N\NC(=O)c1ccc([N+](=O)[O-])cc1Cl)c1ccccc1	3.5µM*	?	?	?	.
COc1ccccc1NC(=O)/C=C/c1ccc2c(c1)OCO2	?	28%	6.7µM*	13%	11µM*
O=C(COC(=O)/C=C/c1ccccc1)NCCC1=CCCCC1	0%	-2%	5%	5%	-7%
CCc1ccc(C2CC(c3ccco3)=NN2S(C)(=O)=O)cc1 (stereo unspecified)	0.32µM*	0.45µM*	1.3µM*	?	0.5µM*
O=C1C(=O)N(C2CCN(C(=O)c3ccc(Cl)cc3)CC2)CCN1Cc1ccc(F)cc1	.	.	4%	.	.
Cc1ccc(SCCC(=O)N2CCOCC2)cc1	23%	26%	?	8%	?
CCCc1cc(C(=O)Nc2cc(C)ccc2O)no1	-19%	27%	2.7µM*	15µM*	.
O=C(NNC(=O)c1cc(Cl)ccc1O)c1cccs1	25%	26%	21µM*	9%	.

Assay outcomes deposited in PubChem BioAssay by National Center for Advancing Translational Sciences (NCATS).
